Consider 5 compounds from PubChem BioAssay (NCATS).

Several values for one entry are separate records, joined by “and”; a condition that tells them apart may be missing. Equal entries are not always repeated. Records with an inconclusive call do not appear. Activity calls are given as the source filed them. Unless noted, calls come from the whole dose curve; as a rule, active = well fitted curve in the direction sought with a large enough effect; inconclusive = small, poorly fitted or top-dose-only effect, or another doubt; inactive = no such curve, though single readings can be large; an effect the other way counts as inactive or inconclusive.

The nature of test [1]: Cell Viability - Mesenchymal (AID 546).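 Note: cells exposed to compound for 40 hours before reading; 0% = DMSO only and -100% = 100 µM tamoxifen.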 In short, it runs like this: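 Human renal mesenchymal cells (glomerulus-derived), 1000 cells/well, 5 hr 37 °C pre-incubation; compound 40 hr, 37 °C; CellTiter-Glo, 20 min RT; luminescence; AC50 via Hill equation.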
The nature of test [2]: Cellular Toxicity (caspase-3) HepG2 (AID 654).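 Note: cells exposed to compound for 16 hours before reading; 0% = DMSO alone and 100% = caspase signal from 100 µM tamoxifen.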 In short, it runs like this:
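Caspase 3/7 activation in HepG2 is measured as rising luminescence after a 16 hr treatment at 37 °C. Values are scaled between DMSO basal and 100 uM tamoxifen, and AC50 is fitted with the Hill equation.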

Test [3] in a line: Cellular Toxicity (caspase-3) HUV-EC-C (AID 656).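 Note: 0% = DMSO basal and 100% = 100 µM tamoxifen.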 A digest of the protocol:
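Luminescent Caspase-Glo 3/7 readout after 16 h, 37 °C compound exposure of HUV-EC-C endothelial cells, 1000 per well, complete medium. AC50 derived by Hill fitting, with DMSO as baseline and 100 uM tamoxifen as full activation.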

Test [4] in a line: Cellular Toxicity (caspase-3) SHSY5Y (AID 657). A digest of the protocol:
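Luminescent Caspase-Glo 3/7 read-out, 1 hr room temperature, follows 16 hours of compound treatment of SH-SY5Y cells at 37 °C. Normalization: DMSO basal, 10 uM staurosporine as 100%; AC50 values from Hill-equation concentration-response fits.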

Test [5] is described as follows: Cellular Toxicity (caspase-3) MRC-5 (AID 659).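 Note: 0% = DMSO basal and 100% = 10 µM staurosporine.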 A digest of the protocol:
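MRC-5 fibroblasts, 1500/well; 16 h cpd, 37 °C; Caspase-Glo 3/7, 1 h RT; lumi read. Norm: DMSO = 0%, 10 uM staurosporine = 100%. Hill-fit AC50 from qHTS conc-response.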

The nature of test [6]: Cellular Toxicity (caspase-3) Mesangial (AID 660).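 Note: combined caspase 3 and 7 activity read by Caspase-Glo luminescence; cells exposed to compound for 16 h before the caspase read.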 In short, it runs like this:
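Seed cells derived from normal human renal glomeruli, incubate 5 h, add compounds across concentrations and incubate 16 h at 37 °C. Caspase 3/7 activation is then quantified by luciferase light, with AC50 derived by Hill modeling.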

A short description of test [7]: MultiTox-Fluor Cytotoxicity Assay - LYMP1-001 - Live Cells (AID 947).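 Note: 0% = DMSO only and full inhibition = tetraoctylammonium bromide control.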
The nature of test [8]: Cell Viability - LYMP1-002 - Assay at 16 hr (AID 948).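 Note: 0% = DMSO alone and full effect = 92 µM tetraoctylammonium bromide.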 In short, it runs like this:
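ATP luminescence (CellTiter-Glo) was measured after 16 hr compound exposure at 37 C of 2500 lymphoblastoid LYMP1-002 cells per well. Concentration-response curves were fitted with the Hill equation to give AC50.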

Test [9] in a line: MultiTox-Fluor Cytotoxicity Assay - LYMP1-002 - Live Cells (AID 955). Note: % is set by controls: 0 for no effect and ±100 for the full control effect. A digest of the protocol:
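Cells were seeded at 2500 per well and incubated 5 hr. Compounds were then added for 16 hr at 37 C, followed by MultiTox-Fluor reagent for 60 min at room temperature and fluorescence reading of viable-cell protease signal.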

Test [10] is described as follows: MultiTox-Fluor Cytotoxicity Assay - LYMP1-003 - Dead Cells (AID 961).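 Note: 0% = DMSO and 100% = tetraoctylammonium bromide; nearly all actives have a fitted effect of over 70% in size.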 In short, it runs like this:
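LYMP1-003 human lymphoblastoid cells (2500/well) exposed to compound 16 h at 37 C in complete medium; dead-cell protease read with bis-AAF-R110 fluorescence (Ex/Em 485/520) after 60 min at room temperature. Normalized to DMSO and 15 uM tetraoctylammonium bromide; AC50 from Hill fit.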

The target in test [11] is Thyroid hormone receptor beta (Homo sapiens) (UniProt P10828). As to the kind of experiment: qHTS assay for small molecule agonists of thyroid hormone receptor beta signaling (AID 588545; calls by dose curve). A digest of the protocol: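 Agonist activity was read as beta-lactamase CCF4 fluorescence (405 ex, 460/530 em), scaled between DMSO (0%) and 10 nM T3 (100%), then Hill-fitted for EC50 and efficacy. HEK 293 TR-UAS-bla cells in 2% charcoal/dextran FBS medium were exposed 18 h at 37 C.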
Chain of Thyroid hormone receptor beta (Homo sapiens) (P10828 whole entry, looked up): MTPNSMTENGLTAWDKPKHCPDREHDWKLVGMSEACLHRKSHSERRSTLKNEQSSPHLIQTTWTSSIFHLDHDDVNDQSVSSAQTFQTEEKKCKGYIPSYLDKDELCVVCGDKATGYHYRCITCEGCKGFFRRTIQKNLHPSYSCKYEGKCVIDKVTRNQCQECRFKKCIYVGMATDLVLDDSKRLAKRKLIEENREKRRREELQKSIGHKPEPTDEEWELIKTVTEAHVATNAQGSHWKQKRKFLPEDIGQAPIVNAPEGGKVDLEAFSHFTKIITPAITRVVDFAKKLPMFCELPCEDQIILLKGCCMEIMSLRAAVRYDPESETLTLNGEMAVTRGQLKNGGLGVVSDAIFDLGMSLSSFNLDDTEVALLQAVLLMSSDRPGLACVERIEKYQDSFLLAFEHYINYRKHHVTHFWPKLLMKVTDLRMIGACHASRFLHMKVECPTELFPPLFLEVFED
Background: Quantitative high-throughput screening tests each substance at several concentrations.

A short description of test [12]: qHTS assay for small molecule antagonists of retinoid X receptor alpha signaling (AID 588546; active = well fitted inhibition curve with a large enough effect in the signal ratio, with a control signal flat, not every such curve was filed as active; the % refers to the signal ratio;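 note: cells stimulated with 9-cis-retinoic acid as agonist; % is set by controls: 0 for no effect and ±100 for the full control effect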). The following applies: HEK293T RXRa-UAS-bla, beta-lactamase ratio, antagonist mode; measured here: W530 green channel, cytotoxicity proxy. In short, it runs like this:
(§1)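 Beta-lactamase reporter inhibition, read as CCF4 fluorescence ratio (ex 405, em 460/530 nm) after 2 h at RT. HEK293T UAS-bla cells, 2500/well, were stimulated with 9-cis-RA at 500 or 100 nM final alongside test compound for 18 h at 37 C.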

In test [13] the target is Retinoic acid receptor RXR-alpha (Homo sapiens) (UniProt P19793). The description is as above. Particulars: HEK293T RXRa-UAS-bla, beta-lactamase ratio, antagonist mode. In short, it runs like this: as §1
Chain of Retinoic acid receptor RXR-alpha (Homo sapiens) (P19793 whole entry, looked up): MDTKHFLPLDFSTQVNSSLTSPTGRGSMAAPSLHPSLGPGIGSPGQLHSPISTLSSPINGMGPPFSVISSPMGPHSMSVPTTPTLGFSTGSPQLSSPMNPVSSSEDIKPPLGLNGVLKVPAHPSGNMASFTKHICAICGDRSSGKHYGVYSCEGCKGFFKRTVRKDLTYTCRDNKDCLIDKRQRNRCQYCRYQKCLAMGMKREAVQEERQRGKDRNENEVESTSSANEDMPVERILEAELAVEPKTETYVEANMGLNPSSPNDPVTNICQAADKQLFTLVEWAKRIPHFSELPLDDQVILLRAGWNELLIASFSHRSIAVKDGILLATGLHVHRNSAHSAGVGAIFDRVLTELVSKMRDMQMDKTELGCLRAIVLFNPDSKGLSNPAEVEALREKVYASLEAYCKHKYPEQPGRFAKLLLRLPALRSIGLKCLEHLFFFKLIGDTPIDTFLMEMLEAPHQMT
For test [14], the target named is Thyroid hormone receptor beta (Homo sapiens) (UniProt P10828). As to the kind of experiment: qHTS assay for small molecule antagonists of thyroid hormone receptor beta signaling (AID 588547; active = well fitted inhibition curve with a large enough effect in the signal ratio, with a control signal flat, not every such curve was filed as active; the % refers to the signal ratio;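 note: cells stimulated with 0.4 nM T3 agonist during compound exposure; series mostly up to about 77 µM; % is set by controls: 0 for no effect and ±100 for the full control effect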). Particulars: TR-UAS-bla HEK293, beta-lactamase ratio, antagonist mode, 18 h. A digest of the protocol: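 TR-UAS-bla GripTite HEK293 cells in 2% charcoal/dextran FBS medium; compounds 0.59 nM to 92 uM with T3 at 0.4nM final, 18 h at 37 C. Beta-lactamase read by CCF4 fluorescence (460/530 nm); Hill fits gave IC50 and efficacy.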

For test [15], the target named is Peroxisome proliferator-activated receptor alpha (Homo sapiens) (UniProt Q07869). As to the kind of experiment: qHTS assay for small molecule agonists of the peroxisome proliferator-activated receptor alpha (PPARalpha) signaling pathway (AID 651778). Note: % of control where 0% means no effect. Particulars: PathHunter PPARalpha complementation, chemiluminescence, 6 h; stronger effect = higher value. In short, it runs like this: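 Enzyme-fragment complementation assay in which ligand-bound PPARalpha translocates and forms an active enzyme that generates chemiluminescence. Cells were plated overnight, exposed to compound for 6 hr at 37 C, and then given detection reagent for 60 min at room temperature.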
Chain of Peroxisome proliferator-activated receptor alpha (Homo sapiens) (Q07869 whole entry, looked up, the tested form may be a part): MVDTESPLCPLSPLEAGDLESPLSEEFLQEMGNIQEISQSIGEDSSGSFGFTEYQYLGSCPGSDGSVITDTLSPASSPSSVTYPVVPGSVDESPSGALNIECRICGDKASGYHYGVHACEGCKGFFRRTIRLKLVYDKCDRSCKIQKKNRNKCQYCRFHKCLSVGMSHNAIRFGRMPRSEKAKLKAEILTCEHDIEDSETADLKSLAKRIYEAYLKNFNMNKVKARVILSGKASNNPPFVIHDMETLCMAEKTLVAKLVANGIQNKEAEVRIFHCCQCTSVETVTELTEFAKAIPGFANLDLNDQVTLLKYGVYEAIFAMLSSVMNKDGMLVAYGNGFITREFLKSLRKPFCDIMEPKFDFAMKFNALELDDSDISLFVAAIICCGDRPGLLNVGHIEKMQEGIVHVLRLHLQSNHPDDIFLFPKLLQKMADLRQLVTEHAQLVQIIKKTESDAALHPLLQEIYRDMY

A short description of test [16]: qHTS assay for small molecule agonists of the antioxidant response element (ARE) signaling pathway measured by Nrf2-dependant transcriptional activity (AID 720636; active = well fitted curve in the direction sought with a large enough effect in the repeat runs; an effect the other way counts as inactive or inconclusive; note: % of control where 0% means no effect). A digest of the protocol:
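Nrf2-dependent transcription read as ONE-Glo luciferase signal from ARE-luc HepG2 reporter cells after 16 hr compound treatment at 37 C, 5% CO2, in assay medium with 1% dialyzed FBS.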

The nature of test [17]: qHTS assay for small molecule antagonists of the retinoid-related orphan receptor gamma (ROR-gamma) signaling pathway - cell viability counter screen (AID 720652; active = well fitted curve in the direction sought with a large enough effect in the repeat runs; an effect the other way counts as inactive or inconclusive;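 note: CHO reporter cells with doxycycline-induced ROR-gamma expression; series mostly up to about 92 µM; compound exposure lasted 16 hr before ATP read; % is set by controls: 0 for no effect and ±100 for the full control effect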). A digest of the protocol:
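Steps: seed CHO cells bearing TET-inducible ROR and ROR response element-luciferase; rest 5 hr at 37 C; add compound, then doxycycline; incubate 16 hr; add CellTiter-Glo and read luminescence as ATP-based viability.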

The nature of test [18]: qHTS assay for small molecule agonists of the antioxidant response element (ARE) signaling pathway measured by Nrf2-dependant transcriptional activity - cell viability counter screen (AID 720653; active = well fitted curve in the direction sought with a large enough effect in the repeat runs; an effect the other way counts as inactive or inconclusive; note: % is set by controls: 0 for no effect and ±100 for the full control effect). The following applies: ARE-bla HepG2 viability, CellTiter-Glo ATP luminescence, 16 h; stronger effect = lower value. A digest of the protocol:
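ARE-bla HepG2 cells treated with compounds for 16 h at 37C; this counter screen measures viability as intracellular ATP by CellTiter-Glo luminescence after 30 min at room temperature.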

Test [19] is described as follows: qHTS assay for cell viability of HEK293 cells (AID 743288). Note: % is set by controls: 0 for no effect and ±100 for the full control effect; nearly all actives have a fitted effect of over 50% in size. Particulars: ATP luminescence (CellTiter-Glo), 18 h; max response: stronger effect = lower value. In short, it runs like this: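 Readout is luciferase-coupled ATP content (CellTiter-Glo luminescence, 30 min room temperature) as a measure of metabolically competent cells. Parental HEK293 cells were plated 5 h or more before compound addition, then treated 18 h at 37 C.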

Test [20] can be described thus: qHTS assay for cell viability of the p53RE-bla HCT-116 cell line (AID 743292). Note: % is set by controls: 0 for no effect and ±100 for the full control effect; nearly all actives have a fitted effect of over 55% in size. In short, it runs like this:
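ATP-based luminescent viability (CellTiter-Glo, 30 min RT) after 16 h compound treatment at 37 C of p53RE-bla HCT-116 cells, seeded at 4,000 cells/well and rested 5 h before dosing.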

With `COC1=CC(=O)OC(CCc2ccccc2)C1` (stereo not given), the outcome in test [1], in test [2], in test [3], in test [4], in [5] and in [6] was inactive. For the same compound, the compound was called inactive in test [9], in test [11] and in test [16]. The Potency result in test [7], in [8], in [10], in test [17] and in test [20] was “inactive” each time. The max response was -2.34% in test [12]; 14.2% (inactive) in [13]; -9.22% (inactive) in [15]; -8.18% (inactive) in test [18]; -7.7% (inactive) in [19]. In addition, in test [14], the activity change % (negative = inhibition) is 3.59% (inactive).
With `COC1=CC(=O)O[C@@H](/C=C/c2ccc3c(c2)OCO3)C1`, the outcome in [1], in [2], in test [3], in test [4], in test [5] and in test [6] was inactive. The call in test [9], in test [11] and in test [16] was inactive. Further, the Potency result in [7], in test [8], in [10], in test [17] and in test [20] was “inactive” throughout. The max response is 10.1% in test [12]; -29.4% (inactive) in test [13]; -0.53% (inactive) in test [15]; -10.1% (inactive) in test [18]; -22% (inactive) in test [19]. Also, in test [14], the activity change % (negative = inhibition) is 4.69% (inactive).
On to `Cc1ccc([N+](=O)[O-])cc1C`, for which the call in [1], in test [2], in test [3], in [4], in test [5] and in test [6] was inactive. The compound was called inactive in test [9], in test [11] and in test [16]. Also, the Potency entry in test [7], in test [8], in [10], in test [17] and in test [20] was “inactive” in each case. Further, the max response in test [12] was -4.65% and -9.04%; in [13] it was 17.5% (inactive) and -26.4% (inactive); in [15], -4.21% (inactive) and -1.01% (inactive); in test [18], 4.05% (inactive) and -7% (inactive); in test [19] it was -0.535% (inactive) and -15% (inactive). Also, the activity change % (negative = inhibition) in test [14] was 13% (inactive) and 10.3% (inactive).
Consider `C=C(C)C#N`, for which the compound was called inactive in [1], in [2], in test [3], in [4], in test [5] and in test [6]. The compound was classed as inactive in [9], in [11] and in test [16]. Moreover, the Potency entry in test [7], in test [8], in test [10], in test [17] and in test [20] was “inactive” each time. Moreover, the max response is 2.43% and -11.4% in [12]; -5.47% (inactive) and -20.9% (inactive) in test [13]; -3.42% (inactive) and 0.836% (inactive) in test [15]; -12.2% (inactive) and -0.888% (inactive) in test [18]; -2.82% (inactive) and -11% (inactive) in [19]. Moreover, in test [14], the activity change % (negative = inhibition) is -13.7% (inactive) and -1.19% (inactive).
`NC(=S)Nc1ccccc1`: the result in [1], in test [2], in test [3], in test [4], in test [5] and in test [6] was inactive. The call in [9], in test [11] and in [16] was inactive. Further, the Potency result in test [7], in test [8], in test [10], in test [17] and in [20] was “inactive” in each case. Moreover, the max response is -15.9% and -3.13% and -6.62% in [12]; 6.2% (inactive) and -12.5% (inactive) and -20.4% (inactive) in [13]; -6.31% (inactive) and -5.47% (inactive) and -0.622% (inactive) in [15]; -3.66% (inactive) and 8.32% (inactive) and -3.85% (inactive) in [18]; -1.42% (inactive) and -0.575% (inactive) and -4.82% (inactive) in test [19]. Moreover, the activity change % (negative = inhibition) in [14] is -7.36% (inactive) and -1.01% (inactive) and 3.6% (inactive).
